The text below walks through data of PubChem BioAssay AID1259343 (VanderVen Lab, College of Veterinary Medicine, Cornell …, 2017).

Usually inhibition stands for the relative decrease from the control value, in per cent.

The whole screen tested about 6,200 compounds, of which about 2,900 (47%) were called active. The set was probably picked from earlier hits. Some of the results follow. Values without a mark were called inactive. No stated cut-off is given here; in the data, active means inhibition above about 50%; inactive means the rest.

The assay in a line: Mycobacterium tuberculosis growth inhibition, primary screen (AID 1259343). Conditions: inhibition: at 10 µM, stronger effect = higher value; outcome: 10 uM.
As to `O=C(COC(=O)c1n[nH]c(=O)c2ccccc12)Nc1ccc2c(c1)CCC2`, the inhibition was 37.8%.

With `COCc1ccc(C(=O)N2CCCC(Nc3ccc(C(C)C)cc3)C2)s1` (centres undefined), the inhibition was 21.9%.

Take `O=C(NCC1COc2ccccc2O1)C1Cc2cc(Cl)ccc2O1` (centres undefined): the inhibition is 67% (active). For the compound `CC1CCc2sc(C(=O)NCc3ccc4c(c3)OCO4)cc2C1` (centres undefined), the inhibition was -11%. On to `CC(C)C(=O)NC(=S)Nc1nc2ccc(Cl)cc2s1`, for which the inhibition is 13.7%. Regarding `CC(C)c1cc(NCCN(C)C)n2ncc(-c3ccccc3)c2n1`, the inhibition is -10.7%.

With `Cn1cnnc1SCC(=O)Nc1ccc2c(c1)CCC2`, the inhibition was -17.5%. As to `Cc1ccc(C(=O)c2ccc(CC(=O)O)n2C)cc1`, the inhibition is 52.8% (active). Next, `CC(C)(C)c1csc(NC(=O)CC2OCCc3ccsc32)n1` (centres undefined): 22.8%; `CCCNC(=O)COc1c(Cl)cc(Cl)c2ccc(C)nc12`: 72.1% (active). Turning to `COc1ccc(-c2cc(C(=O)O)n3nc(C(C)(C)C)cc3n2)cc1`, the inhibition is 53.5% (active). Next, `CCOC(=O)c1c(C)[nH]c(C(=O)OCC(=O)C23CC4CC(CC(C4)C2)C3)c1C`: -59.8%; `Oc1cccc2ccc(/C=C/c3ccccc3OC(F)F)nc12`: 100% (active).

For `OCC1(Cc2ccccc2Cl)CCN(CC#Cc2ccccc2)CC1`, the inhibition is 83.9% (active).

`O=C(CCc1nc(-c2ccncc2)no1)Nc1ccc(Oc2ccccc2)cc1`: the inhibition was 95.7% (active).

Consider `O=C(Nc1nc(-c2ccccn2)cs1)c1cccc(N2CCCC2=O)c1`, for which the inhibition is 100% (active). In the case of `CN=c1scc(-c2cccc(Br)c2)n1N=Cc1ccccc1F`, the inhibition was -6.53%. Regarding `O=C(c1ccno1)N1CCC(Cc2ccc(F)cc2)CC1`, the inhibition is 56.4% (active). Regarding `COc1ccc2c(c1)OCC(C(=O)NS(=O)(=O)c1cccs1)C2` (centres undefined), the inhibition is 99.9% (active). As for `Brc1ccc(Oc2nnc(-c3ccccc3)s2)cc1`, the inhibition is 43.2%. With `O=C(Nc1ccc(Oc2ccccc2F)cc1)C1CCN(Cc2cccc3c2OCO3)CC1` the figure was 93.3% (active); with `C=Cc1ccc(CSc2nncn3c2cc2occc23)cc1`, 31.6%. `COCc1nnc(NS(=O)(=O)c2ccc(Br)cc2)s1`: the inhibition result is “inactive”. With `Clc1cncc(Oc2ccc3c(C4CC4)noc3n2)c1`, the inhibition was 78.7% (active). On to `CCCc1nc(C(=O)N2C[C@H]3CC=CC[C@H]3C2)cs1`, for which the inhibition was 58.6% (active). For the compound `CCCCCCCCN1C(=O)CC(=O)NC1=S`, the inhibition was 27.6%. With `NC(=O)C1CCN(C(=O)CCC2CCCC2)CC1`, the inhibition was -28.4%. Consider `CN(C)c1cccc(C(=O)NCC2COc3ccccc3C2)c1` (centres undefined), for which the inhibition was 13.6%. Regarding `Cc1c(C2CCN(CCc3ccccc3)CC2)noc1-c1ccc(Cl)cc1`, the inhibition was 88.1% (active). `Cc1ccc(-c2ccsc2C(=O)NS(=O)(=O)N2CCCCC2)cc1`: the inhibition is 20.7%.

Consider `NC(Cc1cnc[nH]1)C(=O)Nc1ccc2ccccc2c1` (centres undefined), for which the inhibition is 72.9% (active). With `CCCc1cc(=O)[nH]c(-n2nc(C)cc2NC(C)=O)n1` the figure was 99.8% (active); with `O=S(=O)(Nc1ccc(F)c(F)c1F)c1ccc(Cl)cc1F`, 79.2% (active); with `O=C(NN=CC=Cc1ccccc1)c1cc(C23CC4CC(CC(C4)C2)C3)[nH]n1`, 11.1%. Next, `Nc1nn(C(=O)CC2CCCO2)cc1-c1cccc(Cl)c1` (centres undefined): 83.6% (active); `CC1Cc2cc(-c3cc(CC(=O)NCc4ccco4)no3)ccc2O1` (centres undefined): 92.3% (active).

Regarding `COc1ccc(Oc2ccc3c(C4CC4)noc3n2)c(F)c1`, the inhibition was 61.2% (active).

Regarding `CCc1ccc(C(CNC(=O)Cc2ccc(C(F)(F)F)cc2)N(C)C)cc1` (centres undefined), the inhibition is 19.9%. On to `CC(C)(C)OC(=O)CSc1ncnc2sc3c(c12)CCCC3`, for which the inhibition was 75.3% (active). As for `O=C(Nc1ccccc1N1CCCC1)c1cc(C2CC2)on1`, the inhibition is 36.3%.

Take `Fc1ccc(-c2c[nH]c(=S)[nH]2)cc1`: the inhibition is 90.2% (active). With `c1csc(COc2ccc3c(C4CC4)noc3n2)c1` the figure was 82.4% (active); with `O=C(NCC1CCCO1)c1ccc(Br)o1` (centres undefined), 83.8% (active); with `CC(C)c1ccc(CCNC(=O)CNc2ccc(C#N)c(Cl)c2)cc1`, 2.06%. As for `Cc1cc(C)cc(NC(=O)CSc2nc(=O)n3ccc(C)cc3n2)c1`, the inhibition was -10.5%. With `COc1cccc(-c2ccccc2NC(=O)C2CCN(CC3CCCCC3)CC2)c1` the figure was 89.8% (active); with `N#CC1CCN(C(=O)Nc2ccc(OCC3CCCCC3)cc2)CC1`, 40%; with `c1ccc(CCNCCCOc2cccc3ccccc23)cc1`, 58% (active). In the case of `OCC1O[C@H]([S-])[C@@H](O)C(O)[C@@H]1O.[Au+]` (some centres undefined), the inhibition was 5.4%.

Regarding `Clc1ccc(-c2noc(CSc3nncs3)n2)cc1`, the inhibition was -30.4%. Next, `Nc1ncc(Br)cc1S(=O)(=O)N1CCCCC1`: 77.9% (active). With `O=C(Nc1cccc(-c2ccc(F)cc2)c1)C1CCCN(Cc2cccnc2)C1` (centres undefined) the figure was 47.1%; with `CCC(=O)O[C@H]1CCC2C3CCc4cc(O)ccc4C3CC[C@@]21C` (some centres undefined), 46.7%.

`Clc1cccc(-c2csc(NC3CC3)n2)c1`: the inhibition is 44.2%.

For the compound `CC(C)COc1ccc(NC(=O)C2CC2c2cnn(C)c2)cc1Cl` (centres undefined), the inhibition was -6.2%. Regarding `NC(COCc1ccccc1)c1csc(Nc2ccc(C(F)(F)F)cn2)n1` (centres undefined), the inhibition was 66.5% (active).

In the case of `CC(C)(C)C(=O)NC(=S)NCc1ccccc1`, the inhibition was 87% (active). On to `CC1CC1C(=O)Nc1ccc(-n2nccc2C(F)(F)F)cc1` (centres undefined), for which the inhibition is 40%. Next, `OCc1ccc(-c2ccc(-c3ccc(CO)s3)o2)s1`: 48.6%. As for `Cc1nn(C)c(C)c1C(=O)NNc1cccc(Cl)c1`, the inhibition is -9.93%. As to `CCc1nc(C)c(-c2nc(CCc3ccccc3)no2)s1`, the inhibition is 49.3%.

As for `CN(C)C(=O)C1(CNC(=O)Nc2ccc(F)c(C(F)(F)F)c2)CCCC1`, the inhibition is 4.66%.

For the compound `Cc1ccc(CSc2nc(CC(=O)NC3CC3)cs2)cc1`, the inhibition is 50%.

Turning to `CC1CCN(C(=O)CCc2nc(-c3ccc(F)cc3)no2)CC1`, the inhibition was 87.9% (active).
